# About 14,000 (4.5%) of roughly 310,000 compounds showed an effect of 50% or more. Effects have a minus sign here. The sample as a whole holds a higher share of strong results than the screen did.
# Target: human ether-à-go-go-related gene (hERG) potassium channel (human, UniProt Q12809)
# Assay: primary screen, population patch clamp on CHO cells stably expressing hERG; higher = less effect of the substance
# 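Further: peak tail current of the secondary pulse compared with the same well before compound.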
# Sequence of human ether-à-go-go-related gene (hERG) potassium channel (Q12809 whole entry, looked up): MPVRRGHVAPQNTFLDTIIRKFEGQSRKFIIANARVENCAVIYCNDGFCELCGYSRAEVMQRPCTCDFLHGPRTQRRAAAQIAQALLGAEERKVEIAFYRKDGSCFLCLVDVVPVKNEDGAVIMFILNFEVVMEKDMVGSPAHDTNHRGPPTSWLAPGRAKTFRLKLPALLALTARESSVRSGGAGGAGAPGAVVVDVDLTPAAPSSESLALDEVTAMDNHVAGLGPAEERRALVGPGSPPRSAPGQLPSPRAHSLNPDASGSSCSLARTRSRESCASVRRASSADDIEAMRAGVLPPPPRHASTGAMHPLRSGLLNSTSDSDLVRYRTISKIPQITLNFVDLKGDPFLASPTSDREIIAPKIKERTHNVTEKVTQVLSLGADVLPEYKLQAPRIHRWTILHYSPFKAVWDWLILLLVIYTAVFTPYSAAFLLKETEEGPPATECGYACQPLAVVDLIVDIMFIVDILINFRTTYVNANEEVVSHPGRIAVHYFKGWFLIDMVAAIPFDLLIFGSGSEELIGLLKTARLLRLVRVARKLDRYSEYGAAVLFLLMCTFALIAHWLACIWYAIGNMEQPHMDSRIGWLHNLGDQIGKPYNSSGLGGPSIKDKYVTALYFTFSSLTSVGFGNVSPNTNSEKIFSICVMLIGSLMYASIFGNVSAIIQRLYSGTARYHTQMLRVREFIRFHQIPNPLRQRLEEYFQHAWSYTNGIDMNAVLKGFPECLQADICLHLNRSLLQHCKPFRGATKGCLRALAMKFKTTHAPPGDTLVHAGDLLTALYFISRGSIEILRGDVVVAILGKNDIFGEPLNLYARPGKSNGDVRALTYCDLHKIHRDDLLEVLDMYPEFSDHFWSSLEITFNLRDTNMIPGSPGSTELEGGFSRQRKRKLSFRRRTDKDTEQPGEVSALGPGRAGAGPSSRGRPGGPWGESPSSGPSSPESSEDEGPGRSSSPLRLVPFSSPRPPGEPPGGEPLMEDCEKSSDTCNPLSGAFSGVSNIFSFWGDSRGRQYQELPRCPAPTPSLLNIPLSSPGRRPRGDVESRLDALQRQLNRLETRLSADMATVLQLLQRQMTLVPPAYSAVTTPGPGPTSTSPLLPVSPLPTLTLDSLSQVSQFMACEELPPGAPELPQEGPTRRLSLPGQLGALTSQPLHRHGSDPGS
row,SMILES,"hERG current change (%, negative = inhibition) at 10uM [%]"
1,CCCCOc1cc(C(=O)OCCN(CC)CC)ccc1N,-60.6
2,O=C(NCCC(=O)N1CCN(c2cccc(Cl)c2)CC1)c1ccc(Br)cc1,-55
3,COc1ccc(C2(C)ON(c3ccccc3C(F)(F)F)C2=O)cc1 (stereo not drawn),5.36
4,O=C(NCc1ccc(-c2csnn2)cc1)C1CC1,7.09
5,COc1ccccc1OCC(=O)OCC(=O)Nc1ncc(Cl)cc1Cl,12.8
6,CCC(C)(C)NC(=O)C(c1ccc(F)cc1)N(Cc1ccc(OC)cc1)C(=O)c1cnccn1 (stereo not drawn),-11.8
7,Cc1c(N/C(=N/S(=O)(=O)c2ccc(Cl)cc2)c2ccccc2)c(=O)n(-c2ccccc2)n1C,-20.6
8,Nc1c2c(nc3ccn(-c4ccccc4)c(=O)c13)CCCCC2,-58.8
9,Cn1c(N2CCC(C(N)=O)CC2)nc2c1c(=O)n(Cc1ccc(Br)cc1)c(=O)n2C,-57.3
10,CCOC(=O)C1=C(N)n2c(s/c(=C/c3ccco3)c2=O)=C(C(=O)OC)C1c1ccco1 (stereo not drawn),-2.57
11,O=C(NC(=O)c1ccccc1)Nc1ccccc1O,14.7
12,Cc1cc(Cn2nnc3ccccc32)c(O)c(C(C)(C)C)c1,19.3
13,COc1cccc(CN2CCC(n3nccc3NC(=O)CCCc3ccccc3)CC2)c1,-71.3
14,COc1ccc2[nH]c(C)c(CCN3C(=O)OC(C)(C)C3(C)O)c2c1 (stereo not drawn),9.02
15,Cc1ccccc1NC(=S)N(CCCN1CCOCC1)Cc1cccs1,-39.9
16,CC(CCc1ccccc1)N(C)CC(O)c1cccc([N+](=O)[O-])c1.Cl (stereo not drawn),-68.6
17,O=C(/C=C/c1ccccc1)NC1CCS(=O)(=O)C1 (stereo not drawn),18.1
18,CCCCNC(=O)CC1N=C2c3ccccc3N=C(SCC(=O)Nc3ccccc3C)N2C1=O (stereo not drawn),-0.929
19,CC1CN(CCCCSc2ccccc2)CC(C)O1.Cl (stereo not drawn),-8.71
20,C/C(=N\NC(=O)Cn1cc([N+](=O)[O-])cn1)c1ccc(O)cc1,-5.56
21,COc1cc(C2Nc3ccccc3C(=O)N2c2ccccc2)c(Br)cc1OCC(=O)O (stereo not drawn),0.108

row,SMILES,"hERG current change (%, negative = inhibition) at 10uM [%]"
1,COc1ccc(OC)c(C(C)NC(=S)NC2CCCCC2)c1 (stereo not drawn),-6.58
2,COc1ccc(OC)c(NC(=O)c2cnc(Nc3ccccc3OC)c3ccccc23)c1,-7.53
3,COc1cccc(OCc2cc(C(=O)N3CCN(C)C(c4ccccc4)C3)no2)c1 (stereo not drawn),-6.09
4,Cc1nc(C)n(CCNC(=O)c2ccco2)n1,27
5,CCOc1ccc(NC(=O)CCN2CCN(S(=O)(=O)c3ccc(F)cc3)CC2)cc1,-16.5
6,CCOC(=O)C1(Cc2cccc(OC)c2)CCN(Cc2ccc3c(c2)OCCO3)CC1,-38
7,Cc1ccc(CNC(=O)c2ccccc2NC(=O)CN2CCN(C)CC2)cc1,-59.2
8,O=C(O)CCn1cc(/C=C2\SC(=S)NC2=O)c(-c2ccccc2)n1,21.8
9,C#CCOCCOCCOCCNc1nc(N2CCN(C(=O)[C@H]([C@@H](C)CC)n3cc([C@@H](N)CC(C)C)nn3)CC2)nc(N2CCN(C(=O)[C@H](CCCCN)n3cc([C@@H](N)CC(C)C)nn3)CC2)n1.Cl,-10.1
10,CCCCC(=O)NC1(C(F)(F)F)NC(=O)N(C)C1=O (stereo not drawn),11.3
11,O=[N+]([O-])c1ccccc1S(=O)(=O)Oc1ccc(/C=N/n2cnnc2)cc1,-40.6
12,OC(CN1CCN(C(c2ccccc2)c2ccccc2)CC1)c1ccccc1 (stereo not drawn),-30.8
13,CCN(CC)CCn1c(N)c(S(=O)(=O)c2ccccc2)c2nc3ccccc3nc21,-49.4
14,CCN1CCN(S(=O)(=O)c2ccc(Cl)c(C(=O)N(C)C(c3ccccc3)c3ccccc3)c2)CC1,-50.5
15,C=CCn1c(SCC(=O)Nc2cc(C)on2)nc2sc(C)c(C)c2c1=O,-0.759
16,CN1CCCN(C(=O)c2ccc(Br)s2)CC1,-14.5
17,Cc1ccc(COc2cccc3c2CCN(Cc2ccc(F)cc2)C3=O)cc1,6.8
18,CCCCCc1nnc(NC(=O)C2CCCO2)s1 (stereo not drawn),-1.64
19,CCCCn1c(SCC(=O)Nc2cc(NC(=O)c3ccco3)ccc2C)nc2ccccc2c1=O,-8.62
20,CCC(=O)NCCCc1nc(-c2ccccc2)no1,5.95
21,CC(Sc1nc(-c2ccccc2)cc(C(F)(F)F)n1)C(=O)N1CCCCC1 (stereo not drawn),-17.9

row,SMILES,"hERG current change (%, negative = inhibition) at 10uM [%]"
1,CCOC(=O)c1c(NC(=O)CSc2nnc(-c3cccc(C)c3)n2CC)sc(C(C)=O)c1C,-18.9
2,Cl.O=C1CC(=C(c2ccccc2)c2ccccc2)C(=O)N1CCCCN1CCN(c2cccc(Cl)c2)CC1,-46
3,Cc1ccc(S(=O)(=O)N(C)C)cc1NC(=S)N(C)C1CCN(C)CC1,16.2
4,COc1ccc(C2C=C(c3cccs3)Nc3nc(CCCO)nn32)cc1 (stereo not drawn),-57.9
5,CCS(=O)(=O)Nc1ccc(-c2nnc(SCC(=O)c3ccc(NC(C)=O)c(OC)c3)o2)cc1,-23.8
6,CCOC(=O)CSc1n[nH]c(NS(=O)(=O)c2ccccc2C(F)(F)F)n1,-1.78
7,Cc1ccc(Nc2nc(NCc3ccco3)c3ccccc3n2)cc1.Cl,16.9
8,Cc1cc(C(=O)Nc2cccnc2)on1,-3.6
9,CCc1nc(SCc2ccccn2)c2c(=O)n(C)c(=O)n(C)c2n1,0.896
10,COc1ccc(-c2cc(COc3ccccc3)on2)cc1,36.1
11,CN1CCN(c2oc(-c3ccccc3Cl)nc2S(=O)(=O)c2ccccc2)CC1,-47.9
12,CCS(=O)(=O)CCSC(=N)N.Cl,-53.3
13,COc1cc(C)ccc1OCCCCN1CC(C)OC(C)C1.O=C(O)C(=O)O (stereo not drawn),-9.65
14,N#Cc1ccc(Oc2cccc3cccnc23)c([N+](=O)[O-])c1,-79.1
15,O=C(N[C@@H]1C[C@H]2CC[C@@H]1C2)c1ccco1,4.88
16,CCn1c(SCC(=O)Nc2ccc3c(c2)OCCO3)nnc1-c1ccco1,-25.9
17,O=C(O)CNC1=NCCCCC1,0.366
18,CCOc1ccccc1C1CC(=O)Nc2cc(OC)c(OC)c(OC)c21 (stereo not drawn),19.6
19,CC(CCc1ccccc1)NC(=O)CCC1CCCC1 (stereo not drawn),-24.5
20,CC1CCN(S(=O)(=O)c2ccc(C(=O)NC3CCS(=O)(=O)C3)cc2)CC1 (stereo not drawn),-5.94
21,CC(/C=N/NC(=O)CN1CCN(Cc2ccc(Cl)cc2)CC1)=C\c1ccco1,-69.2

row,SMILES,"hERG current change (%, negative = inhibition) at 10uM [%]"
1,COc1ccc(OCC(=O)N2CCCC(CO)(CCOc3ccccc3)C2)cc1 (stereo not drawn),-46.8
2,NC(=O)c1ccsc1NC(=O)CCS(=O)(=O)c1ccccc1,1.27
3,O=S(=O)(NCC(c1cccnc1)N1CCN(c2ccc(F)cc2)CC1)c1ccccc1 (stereo not drawn),-53.2
4,CC(CCc1ccccc1)NCC(O)c1cccc([N+](=O)[O-])c1.Cl (stereo not drawn),-56.2
5,COc1ccc(Cl)cc1NC(=O)CCN1CCN(c2ccccc2C)CC1,6.79
6,Cc1ccc(CNC(=O)NC23CC4CC(CC(C4)C2)C3)cc1,7.24
7,C=C1c2ccccc2NC(=O)N1c1ccc(OC)cc1,12.8
8,Cc1cc(=O)[nH]c2c1c(C)nn2C1CCCCC1,-3.84
9,Cc1ccc(OCCn2cc(/C=N/NC(=O)c3ccncc3)c3ccccc32)cc1,-7.64
10,COc1ccc(OCC(=O)N2CCN(c3nnc(-c4ccccc4)c4ccccc34)CC2)cc1,-64.4
11,O=C(OCC(=O)N1CCCc2ccccc21)c1ccccc1NCCO,-15.9
12,O=C(CCN1C(=O)c2ccccc2S1(=O)=O)Nc1cccc2ccccc12,-5.33
13,CCN1CCN(c2nc(Nc3cccc(F)c3)nc(N)c2[N+](=O)[O-])CC1,-62.6
14,COC(=O)c1cc([N+](=O)[O-])ccc1N1CCN(Cc2ccccc2)CC1,-72.2
15,Cc1ccc(C(=O)N2CCC(C(=O)c3ccc(Cl)cc3)CC2)cc1,-68.4
16,COc1ccccc1CC(=O)N1CCN(c2ccc([N+](=O)[O-])cc2)CC1,-52
17,CCOc1cc(CNCCN(C)C)c(Cl)cc1OCC(=O)NCCc1ccccc1.Cl,-10.8
18,NNC(=O)c1ccc2[nH]c3c(c2c1)CCCC3,5.31
19,CCOc1cccc(N(C(=O)c2ccco2)C(C(=O)NC2CCCC2)c2cccnc2)c1 (stereo not drawn),0.854
20,CC(=O)n1cc([C@@H]2C=C(C(=O)N3CCN(Cc4ccccc4)CC3)O[C@H](OCc3ccc(CO)cc3)C2)c2ccccc21,-10.1
21,CCc1nc(Nc2ccncc2)c2oc3ccccc3c2n1.Cl,-58.5

# Source: PMC4336329 (PLoS ONE, 2015)
